Measured values: paper PMC7862700, “An all-to-all approach to the identification of sequence-specific readers for epigenetic DNA modifications on cytosine”

Legend:
Test in all cases: DAPPL (digital affinity profiling via proximity ligation, sequencing); 10 mM Tris-HCl pH 7.5, 50 mM NaCl, 1 mM DTT, 4% glycerol, room temperature, 30 min; GST-TFs on glutathione beads, 16-mer random dsDNA library, 0.1% formaldehyde crosslink after washing; high values mean tight binding
Conditions in all cases: protein: recombinant; tags: N-terminal GST; dsDNA, one strand shown
[1] = target: T1, FLI1 (Homo sapiens, UniProt Q01543 1-452)
T1 sequence: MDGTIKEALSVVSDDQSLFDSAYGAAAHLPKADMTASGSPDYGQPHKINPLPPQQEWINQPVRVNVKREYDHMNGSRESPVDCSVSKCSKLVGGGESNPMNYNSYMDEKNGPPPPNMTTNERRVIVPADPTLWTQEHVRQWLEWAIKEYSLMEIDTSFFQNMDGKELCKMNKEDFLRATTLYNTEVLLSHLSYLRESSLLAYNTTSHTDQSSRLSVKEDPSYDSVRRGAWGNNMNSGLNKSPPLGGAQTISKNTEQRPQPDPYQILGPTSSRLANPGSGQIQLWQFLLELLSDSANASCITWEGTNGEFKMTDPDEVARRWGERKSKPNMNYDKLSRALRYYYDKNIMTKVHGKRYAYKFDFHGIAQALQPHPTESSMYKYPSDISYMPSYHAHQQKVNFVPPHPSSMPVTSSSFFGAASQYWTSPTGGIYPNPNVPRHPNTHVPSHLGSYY
Summary of the method: (§1)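 Pools were built from human transcription factors expressed in yeast as GST fusions, captured on glutathione beads and DNA-barcoded, along with a tag-only sample. Incubation with 200 nmole of a 16-mer random double-stranded DNA library lasted 30 min at room temperature in Tris/NaCl/DTT/glycerol buffer, and was followed by washing, 0.1% formaldehyde crosslinking, proximity ligation, PCR amplification and Illumina NextSeq500 sequencing. Binding signal is the quotient of each hexamer's read frequency for a factor and its frequency for the tag-only sample.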

[2] = target: T2, ELK1 (Homo sapiens, UniProt P19419 1-428)
T2 sequence: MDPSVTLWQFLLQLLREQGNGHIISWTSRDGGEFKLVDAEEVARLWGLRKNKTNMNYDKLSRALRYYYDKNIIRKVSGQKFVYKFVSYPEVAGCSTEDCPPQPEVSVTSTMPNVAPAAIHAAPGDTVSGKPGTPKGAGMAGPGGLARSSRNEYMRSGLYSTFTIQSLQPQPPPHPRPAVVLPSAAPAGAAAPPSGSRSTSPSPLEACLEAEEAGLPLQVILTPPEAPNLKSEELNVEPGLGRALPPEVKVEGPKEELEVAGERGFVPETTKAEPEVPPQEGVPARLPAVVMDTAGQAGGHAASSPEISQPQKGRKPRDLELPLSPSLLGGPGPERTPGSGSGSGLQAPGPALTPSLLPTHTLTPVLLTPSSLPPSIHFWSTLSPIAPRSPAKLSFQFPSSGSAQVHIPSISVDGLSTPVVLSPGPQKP
Summary of the method: as §1

[3] = target: T3, GABPA (Homo sapiens, UniProt Q06546 1-454)
T3 sequence: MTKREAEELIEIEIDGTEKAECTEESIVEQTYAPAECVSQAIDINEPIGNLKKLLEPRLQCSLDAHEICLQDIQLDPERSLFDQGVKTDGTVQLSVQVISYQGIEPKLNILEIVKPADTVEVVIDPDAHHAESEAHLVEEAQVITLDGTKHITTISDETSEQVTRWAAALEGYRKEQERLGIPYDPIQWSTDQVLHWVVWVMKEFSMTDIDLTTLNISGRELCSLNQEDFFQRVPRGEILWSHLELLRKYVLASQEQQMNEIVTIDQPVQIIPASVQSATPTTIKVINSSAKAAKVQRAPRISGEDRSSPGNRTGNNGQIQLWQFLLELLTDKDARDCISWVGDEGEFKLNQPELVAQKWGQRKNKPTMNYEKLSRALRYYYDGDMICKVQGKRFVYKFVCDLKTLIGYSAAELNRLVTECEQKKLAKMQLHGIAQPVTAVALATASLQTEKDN
Summary of the method: as §1

[4] = target: T4, ERG (Homo sapiens, UniProt P11308 1-479)
T4 sequence: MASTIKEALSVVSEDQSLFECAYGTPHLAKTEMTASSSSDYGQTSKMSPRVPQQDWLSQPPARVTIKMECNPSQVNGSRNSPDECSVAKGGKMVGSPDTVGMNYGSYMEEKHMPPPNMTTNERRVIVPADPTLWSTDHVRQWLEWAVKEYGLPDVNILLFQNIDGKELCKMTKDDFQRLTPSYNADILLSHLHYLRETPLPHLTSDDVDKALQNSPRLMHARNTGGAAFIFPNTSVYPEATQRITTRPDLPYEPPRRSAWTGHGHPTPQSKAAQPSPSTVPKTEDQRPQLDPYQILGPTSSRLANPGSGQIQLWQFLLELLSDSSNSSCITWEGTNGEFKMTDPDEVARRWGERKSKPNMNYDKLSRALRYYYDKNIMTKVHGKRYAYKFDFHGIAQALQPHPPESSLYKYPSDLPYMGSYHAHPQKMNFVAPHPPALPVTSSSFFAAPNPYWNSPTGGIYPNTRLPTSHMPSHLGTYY
Summary of the method: as §1

[5] = target: ELF1 (Homo sapiens, UniProt P32519 1-619)
Summary of the method: as §1

[6] = target: T5, EHF (Homo sapiens, UniProt Q9NZC4 1-300)
T5 sequence: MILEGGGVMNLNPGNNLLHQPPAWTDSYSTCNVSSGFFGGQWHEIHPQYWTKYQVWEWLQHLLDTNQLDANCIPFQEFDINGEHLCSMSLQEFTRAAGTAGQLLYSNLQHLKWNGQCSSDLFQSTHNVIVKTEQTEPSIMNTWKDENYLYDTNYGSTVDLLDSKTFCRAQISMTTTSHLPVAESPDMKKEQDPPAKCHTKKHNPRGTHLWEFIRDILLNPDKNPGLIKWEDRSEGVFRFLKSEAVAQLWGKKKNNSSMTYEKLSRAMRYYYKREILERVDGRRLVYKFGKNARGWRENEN
Summary of the method: as §1

[7] = target: SPI1 (Homo sapiens, UniProt P17947 1-270)
Summary of the method: as §1

[8] = target: SPIB (Homo sapiens, UniProt Q01892 1-262)
Summary of the method: as §1

[9] = target: T6, ELK3 (Homo sapiens, UniProt P41970 1-407)
T6 sequence: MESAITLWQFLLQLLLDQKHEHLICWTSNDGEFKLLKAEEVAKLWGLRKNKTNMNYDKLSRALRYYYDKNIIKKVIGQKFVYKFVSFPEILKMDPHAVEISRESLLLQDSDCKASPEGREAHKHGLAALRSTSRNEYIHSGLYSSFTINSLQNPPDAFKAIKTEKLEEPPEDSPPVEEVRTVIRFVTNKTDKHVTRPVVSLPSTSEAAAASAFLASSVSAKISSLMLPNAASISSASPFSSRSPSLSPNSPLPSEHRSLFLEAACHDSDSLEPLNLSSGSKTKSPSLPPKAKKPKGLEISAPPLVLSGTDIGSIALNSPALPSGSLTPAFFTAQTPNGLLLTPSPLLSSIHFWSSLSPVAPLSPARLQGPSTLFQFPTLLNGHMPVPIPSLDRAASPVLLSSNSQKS
Summary of the method: as §1

Chain of ELF1 (P32519 whole entry): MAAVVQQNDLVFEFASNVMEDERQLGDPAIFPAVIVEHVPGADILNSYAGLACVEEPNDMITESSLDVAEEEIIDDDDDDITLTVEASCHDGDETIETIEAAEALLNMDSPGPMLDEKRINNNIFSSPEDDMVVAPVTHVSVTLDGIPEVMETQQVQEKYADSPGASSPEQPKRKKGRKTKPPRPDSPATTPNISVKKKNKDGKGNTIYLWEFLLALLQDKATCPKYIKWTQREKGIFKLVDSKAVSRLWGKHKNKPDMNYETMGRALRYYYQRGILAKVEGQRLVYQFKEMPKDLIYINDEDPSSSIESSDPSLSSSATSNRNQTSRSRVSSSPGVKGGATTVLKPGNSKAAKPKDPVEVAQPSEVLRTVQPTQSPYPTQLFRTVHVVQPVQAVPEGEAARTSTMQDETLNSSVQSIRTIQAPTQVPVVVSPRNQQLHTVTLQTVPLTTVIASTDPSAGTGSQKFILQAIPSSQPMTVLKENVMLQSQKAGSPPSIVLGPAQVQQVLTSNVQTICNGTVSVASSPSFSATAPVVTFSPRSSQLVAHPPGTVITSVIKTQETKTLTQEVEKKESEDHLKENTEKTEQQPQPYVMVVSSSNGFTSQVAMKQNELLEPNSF
Chain of SPIB (Q01892 whole entry): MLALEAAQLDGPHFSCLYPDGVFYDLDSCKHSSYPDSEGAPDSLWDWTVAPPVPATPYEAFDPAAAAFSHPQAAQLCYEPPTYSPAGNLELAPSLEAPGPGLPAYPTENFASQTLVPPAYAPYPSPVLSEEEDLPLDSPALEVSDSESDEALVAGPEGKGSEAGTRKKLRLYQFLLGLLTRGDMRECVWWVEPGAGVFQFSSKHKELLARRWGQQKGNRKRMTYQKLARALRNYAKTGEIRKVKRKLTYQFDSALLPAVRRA

## GACTCT
[1]
  binding signal: 1.3 fold enrichment (6-mer frequency, TF over GST control)
[2]
  binding signal: 1.28 fold enrichment (6-mer frequency, TF over GST control)
[3]
  binding signal: 1.37 fold enrichment (6-mer frequency, TF over GST control)
[4]
  binding signal: 1.34 fold enrichment (6-mer frequency, TF over GST control)
[5]
  binding signal: 1.37 fold enrichment (6-mer frequency, TF over GST control)
[6]
  binding signal: 1.27 fold enrichment (6-mer frequency, TF over GST control)
[7]
  binding signal: 1.2 fold enrichment (6-mer frequency, TF over GST control)
[8]
  binding signal: 1.37 fold enrichment (6-mer frequency, TF over GST control)
[9]
  binding signal: 1.2 fold enrichment (6-mer frequency, TF over GST control)
